Assay [1] can be described thus: Cell Viability - LYMP1-002 - Assay at 16 hr (AID 948). Conditions: LYMP1-002 lymphoblastoid cell viability; series mostly up to 92.2 µM. In a few lines: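 In this qHTS, lymphoblastoid LYMP1-002 cells (human) receive compounds for 16 hr at 37 C. Viability is taken from CellTiter-Glo ATP luminescence, and AC50 derives from standard Hill fits.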
Assay [2] can be described thus: Cell Viability - LYMP2-022 (AID 987). Also: nearly all actives have a fitted effect of over 55% in size. Conditions: LYMP2-022 lymphoblastoid cell viability; series mostly up to 92.2 µM. In a few lines:
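In this qHTS cytotoxicity screen, compound titrations were incubated 24 hr at 37 C with human lymphoblastoid cells in complete medium. Luciferase-based ATP luminescence provided the viability signal.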

Assay [3] in a line: qHTS assay to identify small molecules that stimulate interleukin-8 (IL-8) secretion (AID 651758; active = well fitted activation curve with a large enough effect in the signal ratio; the % refers to the signal ratio). Conditions: HTRF ratio (665/615); series mostly up to 92.2 µM. In a few lines:
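Secreted IL-8 measured homogeneously by TR-FRET (two labelled anti-IL-8 antibodies, 1-3 h at room temperature) after a 16 h, 37 C compound treatment of THP-1 cells at 2000 cells/well.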
(qHTS replaces the single test concentration by a dilution series.)

Inconclusive results are not listed. Calls of active or inactive are those of the source. Unless noted, calls follow the shape of the dose curve; as a rule, active = well fitted cell-killing curve with a large enough effect; inconclusive = small, poorly fitted or top-dose-only effect; inactive = flat fitted curve, though single readings scatter.
Potency is read from the fitted curve at half-maximal effect.

On to `O=Nc1ccc(Nc2ccccc2)cc1`, for which the Potency in assay [1] was 10 µM (active).

Turning to `c1cc(OCC2CO2)cc(OCC2CO2)c1` (stereo not drawn), the figures for the Potency in assay [2] and in assay [3] were 31.6 µM (active) and 42.2 µM (active), respectively.

For the origin of these results see PubChem BioAssay (NCATS).
